In the library only some 18% were active in any assay of this set; here they are far more common.
CtBP-E1A blk: qHTS Assay for Inhibitors of the CtBP/E1A Interaction | CtBP / adenovirus E1A interaction (AlphaScreen) | AlphaScreen GST-E1A/His-CtBP binding, 1536-well; stronger effect = lower value | activity change, % (test concentration not listed) | 0.49% of 340,000 active; in the data active means activity change below about -65%; inconclusive means mostly about -30% to -63%
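Homogeneous bead-based format: GST-tagged E1A captured on glutathione donor beads, His-tagged CtBP on nickel acceptor beads; compounds precede bead addition by 2 h at 37 °C.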
DT40 TDP1 CPT: qHTS for Inhibitors of human tyrosyl-DNA phosphodiesterase 1 (TDP1): qHTS in cells in presence of CPT | chicken DT40 Tdp1-/-;hTDP1 cells + 20 nM CPT, ATP luminescence, 48 h | Potency, µM (titrated, usually from 46.2 µM), hits mostly inhibitors | 12% of 420,000 active | AID 686979, 2013; further: nearly all actives have a fitted effect of over 55% in size
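Chicken DT40 Tdp1-/- cells complemented with human TDP1, 400 cells/well, exposed to compounds plus 20 nM camptothecin for at least 48 h at 37 C; viability read as ATP content by CellTiter-Glo luminescence.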
TDP1 inh: qHTS Assay for Inhibitors of Tyrosyl-DNA Phosphodiesterase (TDP1); Potency, µM (doses to about 130 µM), hits mostly inhibitors; AID 485290, 2010; Tyrosyl-DNA phosphodiesterase 1 (Homo sapiens), Q9NUW8; 0.28% of 350,000 active; recombinant TDP1, AlphaScreen DNA substrate cleavage; further: nearly all actives have a fitted effect of over 40% in size
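Recombinant E. coli-expressed Tdp1 (1 nM) preincubated with compound 15 min at RT, then 5'-biotin/3'-phosphotyrosine-FITC DNA substrate (15 nM) added for 5 min. AlphaScreen beads (10 ug/ml) added, 10 min RT; tyrosine-FITC cleavage read as signal loss.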
DT40 TDP1 no CPT: qHTS for Inhibitors of human tyrosyl-DNA phosphodiesterase 1 (TDP1): qHTS in cells in absence of CPT | Potency, µM (series often up to 46.2 µM), most hits filed as inhibitors | 15% of 420,000 active | DT40 Tdp1-/- hTDP1 cells, no CPT, ATP luminescence, 48 h | AID 686978, 2013; further: nearly all actives have a fitted effect of over 55% in size
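Chicken DT40 Tdp1-/- cells complemented with human TDP1, screened without camptothecin (DMSO vehicle only), 400 cells/well. Compounds pin-transferred, cells incubated at 37 °C for at least 48 hr. Growth read as ATP-dependent luminescence (CellTiter-Glo, 30 min at RT).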
IL-1B inflam inh: qHTS for Inhibitors of Inflammasome Signaling: IL-1-beta AlphaLISA Primary Screen | 4.7% of 360,000 active | AID 743279, 2014 | activity change, % at 57.5 µM | THP-1 LPS/ATP IL-1B secretion, AlphaLISA, 16 h; stronger effect = lower value; in the data active means activity change below about -50%; inconclusive means mostly about -30% to -49%
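Secreted IL-1B measured by AlphaLISA bead assay after 16 h compound exposure of THP-1 cells; compounds (final up to 57.5 uM) added 1 h before LPS (250 ng/mL) and ATP (1.25 mM) stimulation; lower signal means less secretion.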
Six1-Eya2 inh: qHTS Assay for Inhibitors of the Six1/Eya2 Interaction; Homeobox protein SIX1 (Homo sapiens) + Protein phosphatase EYA2 (Homo sapiens), …; AlphaScreen GST-Six1/His-Eya2 binding, biochemical; stronger effect = lower value; activity change, % (test concentration not listed); 0.56% of 360,000 active; AID 651725, 2012; in the data active means activity change below about -65%; inconclusive means mostly about -30% to -63%
Target sequence (O00167 whole entry, looked up): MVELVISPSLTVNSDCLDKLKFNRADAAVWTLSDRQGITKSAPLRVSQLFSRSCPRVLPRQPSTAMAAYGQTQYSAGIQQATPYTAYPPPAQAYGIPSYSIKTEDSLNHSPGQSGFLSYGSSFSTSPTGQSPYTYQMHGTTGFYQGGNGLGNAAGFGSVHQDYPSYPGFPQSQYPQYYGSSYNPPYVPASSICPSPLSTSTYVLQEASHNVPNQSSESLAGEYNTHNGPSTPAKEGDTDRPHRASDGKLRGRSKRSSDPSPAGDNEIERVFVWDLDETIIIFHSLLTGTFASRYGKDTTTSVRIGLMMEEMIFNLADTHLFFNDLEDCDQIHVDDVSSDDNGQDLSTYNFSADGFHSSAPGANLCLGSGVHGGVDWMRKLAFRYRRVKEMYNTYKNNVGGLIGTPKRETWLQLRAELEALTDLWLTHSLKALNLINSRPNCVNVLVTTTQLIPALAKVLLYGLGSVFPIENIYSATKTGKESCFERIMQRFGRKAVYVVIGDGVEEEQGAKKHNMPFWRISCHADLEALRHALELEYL
Target sequence (Q15475 whole entry, looked up): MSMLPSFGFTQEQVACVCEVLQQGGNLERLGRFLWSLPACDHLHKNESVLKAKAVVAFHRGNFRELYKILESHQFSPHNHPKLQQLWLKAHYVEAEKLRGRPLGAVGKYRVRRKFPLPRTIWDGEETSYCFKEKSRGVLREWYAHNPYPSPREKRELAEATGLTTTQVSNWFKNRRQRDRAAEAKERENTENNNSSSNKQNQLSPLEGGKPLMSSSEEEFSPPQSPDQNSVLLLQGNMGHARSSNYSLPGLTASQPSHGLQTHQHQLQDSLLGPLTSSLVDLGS
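Six1/Eya2 binding was read as AlphaScreen signal after compounds were pinned into GST-Six1 plus His-tagged Eya2 (5X stock 250/500 nM) in pH 8.0 Tris/NaCl/TCEP buffer, beads added, then incubated 1 h, 37 C, dark.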
Each line names hits and unclear results; the compound was inactive in the other large screens. Unless noted, the call rests on the fitted dose curve; in most records, active means well fitted curve in the direction sought with a large enough effect; inconclusive means small, poorly fitted or top-dose-only effect, or another doubt; inactive means no such curve, though single readings can be large; an effect the other way counts as inactive or inconclusive.

Cc1ccc(C(=O)N2CCn3c4c(c5cc(C)ccc53)CCCC42)cc1 (stereo not given)	DT40 TDP1 CPT inconclusive, DT40 TDP1 no CPT inconclusive (no result: CtBP-E1A blk, IL-1B inflam inh, Six1-Eya2 inh)
O=C(CCCSc1nc2ccccc2[nH]1)NCc1ccccc1F	DT40 TDP1 CPT inconclusive, DT40 TDP1 no CPT 21µM
COc1ccccc1Nc1nn2c(=O)c3ccc(C(=O)NC4CCC(C)CC4)cc3nc2s1 (stereo not given)	DT40 TDP1 CPT 5.8µM, DT40 TDP1 no CPT 5.17µM (no result: CtBP-E1A blk, IL-1B inflam inh, Six1-Eya2 inh)
Cc1cccc(N2CC(C(=O)NCCC3=CCCCC3)CC2=O)c1C (stereo not given)	DT40 TDP1 CPT inconclusive, DT40 TDP1 no CPT inconclusive
COCCCNC(=S)N/N=C/c1ccc(O)cc1	none (no result: CtBP-E1A blk)
COc1ccc(NS(=O)(=O)c2cc(-c3onc(C)c3C)ccc2C)c(OC)c1	DT40 TDP1 CPT inconclusive, DT40 TDP1 no CPT inconclusive (no result: CtBP-E1A blk, IL-1B inflam inh, Six1-Eya2 inh)
COc1ccc(NC(=O)N(CCCN(C)C)Cc2cc3cc(OC)ccc3[nH]c2=O)cc1	DT40 TDP1 CPT inconclusive
CCOc1ccc(-c2cnc3n2CCC3)cc1	DT40 TDP1 CPT inconclusive, DT40 TDP1 no CPT inconclusive
O=C(Nc1cc(=O)[nH]c2nc(-c3ccccc3)nn12)c1ccc(Cl)cc1	none
COc1cc(OC)c(N(C)S(=O)(=O)c2cccc(C(=O)OCC(=O)N(C)Cc3ccccc3)c2)cc1Cl	DT40 TDP1 CPT 16µM, DT40 TDP1 no CPT 23µM (no result: TDP1 inh)
C=CCNC(=S)N/N=C(\C)c1cccc(OC)c1	DT40 TDP1 CPT 1.2µM, DT40 TDP1 no CPT 2.1µM, IL-1B inflam inh -77
COc1cc(OC)c(N(C)S(=O)(=O)c2cccc(C(=O)NC3=NCCS3)c2)cc1Cl	DT40 TDP1 CPT 23µM, DT40 TDP1 no CPT inconclusive (no result: TDP1 inh)
COc1cccc2cc(CC(=O)c3cc(C)ccc3C)c(=O)oc12	DT40 TDP1 CPT inconclusive, DT40 TDP1 no CPT inconclusive (no result: CtBP-E1A blk, TDP1 inh)
O=C(NCc1ccco1)c1cc2nc(-c3cccs3)cc(C(F)(F)F)n2n1	DT40 TDP1 CPT inconclusive, DT40 TDP1 no CPT inconclusive
O=C(O)CCCCCCCCCCP(=O)(c1ccccc1)c1ccccc1	none
CCC1CCC(N2CCN(c3cccc(OC)c3)CC2)CC1 (stereo not given)	none (no result: TDP1 inh)
CC(=O)OC[C@@H]1CN(Cc2ccccc2)C[C@H](n2cnc3c(N4CCCC4)ncnc32)O1	none (no result: TDP1 inh)
ClCc1nc2ccccc2n1Cc1ccccc1	DT40 TDP1 CPT 10µM, DT40 TDP1 no CPT 7.3µM (no result: CtBP-E1A blk, TDP1 inh)
COc1cc(Nc2ncc3c(n2)CCN(Cc2cccc(C)c2)C3)cc(OC)c1	DT40 TDP1 CPT 3.7µM, DT40 TDP1 no CPT 3.3µM (no result: CtBP-E1A blk, IL-1B inflam inh, Six1-Eya2 inh)
CCN(CC)CC(=O)Nc1sc2c(c1C(=O)c1ccccc1OC)CCC2	DT40 TDP1 CPT 16µM, DT40 TDP1 no CPT 15µM, IL-1B inflam inh -53, Six1-Eya2 inh inconclusive
CS(=O)(=O)N(Cc1ccc(Cl)cc1)c1ccc(C(=O)Nc2cccnc2)cc1	none
COc1cccc(-n2cc(C(=O)NCc3ccc(C)cc3)c3ccccc3c2=O)c1	DT40 TDP1 CPT 15µM, DT40 TDP1 no CPT inconclusive (no result: CtBP-E1A blk, IL-1B inflam inh, Six1-Eya2 inh)
O=c1c2ccccc2c(C=Nc2cccc(O)c2)c(O)n1-c1ccc2c(c1)OCO2	DT40 TDP1 CPT 6.5µM, DT40 TDP1 no CPT 12µM, IL-1B inflam inh inconclusive
COc1cc(OC)c(N(C)S(=O)(=O)c2cccc(C(=O)Nc3nc(C)cs3)c2)cc1Cl	DT40 TDP1 CPT 16µM, DT40 TDP1 no CPT inconclusive
O=C(Cc1ccc(S(=O)(=O)N2CCOCC2)s1)N1CCN(S(=O)(=O)c2cccc(F)c2)CC1	DT40 TDP1 CPT inconclusive (no result: TDP1 inh)
CCOC(=O)c1c(NC(=O)c2ccc(S(=O)(=O)N3CCOCC3)cc2)sc2c1CCN(C(C)C)C2	DT40 TDP1 CPT inconclusive, DT40 TDP1 no CPT 8.2µM, IL-1B inflam inh inconclusive
Cc1cccc(N2CCN(C(c3ccccc3)c3nnc(-c4ccccc4Cl)o3)CC2)c1C (stereo not given)	DT40 TDP1 CPT 21µM, DT40 TDP1 no CPT inconclusive (no result: CtBP-E1A blk, IL-1B inflam inh, Six1-Eya2 inh)
COc1cc2nc(COc3ccccc3[N+](=O)[O-])oc(=O)c2cc1OC	none

Compound activity from PubChem BioAssay.
